Pf growth 48h: Primary qHTS for delayed death inhibitors of the malarial parasite plastid, 48 hour incubation. P. falciparum luciferase growth in erythrocytes, 48 h. Potency, µM (series often up to 28.7 µM), without a hit: top-dose activity change, negative = inhibition, most hits filed as inhibitors. actives 5.9% (n = 310,000)
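Luciferase-expressing P. falciparum in infected erythrocytes (2% hematocrit, 0.1% parasitemia final) in RPMI 1640/0.5% Albumax were exposed to compound for 48 hours at 37 C, 5% CO2; growth read as luminescence.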
Pf growth 96h: Primary qHTS for delayed death inhibitors of the malarial parasite plastid, 96 hour incubation; P. falciparum luciferase reporter growth, 96 h; Potency, µM (highest dose often 28.7 µM), for the others: at the top dose activity change, negative = inhibition, most hits filed as inhibitors; actives 6.9% (n = 320,000); AID 504834, 2011
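Two parasite generations (96 h, 37 C, 5% CO2) of compound exposure in infected erythrocytes (0.05% parasitemia, 2% hematocrit). Luciferase-reporter P. falciparum; decreased luminescence indicates inhibited growth, aimed at apicoplast-acting delayed death.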
HCV inh: qHTS Assay for Inhibitors of Hepatitis C Virus (HCV); actives 3.4% (n = 340,000); AID 651820, 2012; Potency, µM (highest dose often 41.8 µM), for the others: top-dose activity change, negative = inhibition, most hits filed as inhibitors; Huh7.5.1 HCVcc-Cre infection, luciferase reporter, 44 h
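Cells seeded at 1,000/well and cultured 4 h, then compounds added followed by HCVcc-Cre virus (~0.5 moi). After 44 h further culture, luciferase substrate was added, plates held 15 min at room temperature, and luminescence read for 15 sec.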
AmpC detergent: qHTS Inhibitors of AmpC Beta-Lactamase (assay with detergent). Potency, µM (highest dose often 114 µM), for inactives: at the top dose activity change, negative = inhibition, hits mostly inhibitors. AmpC hydrolysis of nitrocefin, absorbance 480 nm, 0.01% Triton. actives 0.041% (n = 370,000). P00811. AID 485294, 2010;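 also: 0% = no-compound wells and -100% = no-enzyme wells; nearly all actives have a fitted effect of over 25% in size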
Target sequence (P00811 whole entry, looked up): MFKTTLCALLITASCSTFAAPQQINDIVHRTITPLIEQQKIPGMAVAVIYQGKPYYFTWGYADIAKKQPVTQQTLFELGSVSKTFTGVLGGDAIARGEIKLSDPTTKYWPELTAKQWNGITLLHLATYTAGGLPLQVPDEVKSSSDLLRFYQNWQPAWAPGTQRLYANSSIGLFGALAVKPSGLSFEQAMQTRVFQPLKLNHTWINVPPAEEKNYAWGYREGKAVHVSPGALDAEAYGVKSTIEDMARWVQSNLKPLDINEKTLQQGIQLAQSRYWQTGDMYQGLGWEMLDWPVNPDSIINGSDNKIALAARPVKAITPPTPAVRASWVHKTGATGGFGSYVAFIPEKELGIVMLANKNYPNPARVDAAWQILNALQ
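AmpC (5.3 nM in the dispensed reagent) in 20 mM phosphate pH 7.0 with 0.01% (detergent screen) or 0.0001% Triton X-100 was preincubated with compounds for 15 min at room temperature. Nitrocefin was then added from an 800 uM solution, and hydrolysis was followed at 480 nm.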
AmpC no deterg: qHTS Inhibitors of AmpC Beta-Lactamase (assay without detergent); P00811; actives 0.52% (n = 330,000); Potency, µM (series often up to 57.1 µM), inactives show at the highest dose activity change, negative = inhibition, hits mostly inhibitors; AmpC nitrocefin hydrolysis, absorbance 480 nm, 0.0001% Triton;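 also: plate controls were no compound for no effect and no enzyme for full effect; nearly all actives have a fitted effect of over 20% in size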
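AmpC (5.3 nM in the dispensed reagent) in 20 mM phosphate pH 7.0 with 0.01% (detergent screen) or 0.0001% Triton X-100 was preincubated with compounds for 15 min at room temperature. Nitrocefin was then added from an 800 uM solution, and hydrolysis was followed at 480 nm.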
AMA1 RON2 block: qHTS for Inhibitors of AMA1-RON; Towards Development of Antimalarial Drug Lead: Primary Screen. AlphaScreen AMA1-biotinylated RON2 peptide binding. Potency, µM (titrated, usually from 58.2 µM), for inactives: at the top dose activity change, negative = inhibition, actives largely listed as inhibitors. actives 0.2% (n = 360,000). AID 720542, 2013;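 also: 0% = vehicle wells and -100% = peptide control; nearly all actives have a fitted effect of over 45% in size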
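AMA1 (3D7) with his tag at 25 nM final met compounds first, then biotinylated RON2 peptide at 25 nM; detection used donor plus acceptor beads, 10 µg/mL apiece, read by AlphaScreen after 30 min at room temperature.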
The depositor's hits bear a star; ? = inconclusive; / = no result shown; [ ] = dose if it differs, or a comment. Compounds with a hit are over-represented: about 11% of the library has one in this group of screens. Calls follow the shape of the dose curve; as a rule, active = well fitted curve in the direction sought with a large enough effect; inconclusive = small, poorly fitted or top-dose-only effect, or another doubt; inactive = no such curve, though single readings can be large; an effect the other way counts as inactive or inconclusive. Unless noted, % is scaled to controls: 0 for no effect and ±100 for the full control effect; potency is read from the fitted curve at half-maximal effect.

SMILES	Pf growth 48h	Pf growth 96h	HCV inh	AmpC detergent	AmpC no deterg	AMA1 RON2 block
COCC(C)N1CCC(n2nccc2NC(=O)c2ccccc2Cl)CC1 (stereo not drawn)	/	/	30%	/	/	-13%
Cc1ccc(C2(c3ccccc3)NC(=O)N(CC(=O)NC3CCCCC3)C2=O)cc1C (stereo not drawn)	?	?	?	-16%	17%	-21%
CN1C(C(=O)c2ccccc2)=C(OC(=O)c2ccc(Br)cc2)c2ccccc2S1(=O)=O	/	/	/	31%	/	/
Cc1ccc(NC(=O)CSc2nc(=O)n(Cc3ccco3)c3c2CCC3)cc1F	/	/	/	1%	/	/
Cc1ccc(S(=O)(=O)/N=C2\C=C(NS(=O)(=O)c3ccccc3)C(=O)c3ccccc32)c(C)c1	/	/	-1%	/	/	-8%
CC1CCC(NC(=O)c2ccc3c(c2)N(Cc2ccccc2F)C(=O)c2ccccc2S3=O)CC1 (stereo not drawn)	/	/	/	14%	/	/
COc1ccc2nc(-n3c(C)ccc3C)sc2c1	-5%	/	-16%	?	-7%	-5%
NC(=O)c1cc([N+](=O)[O-])ccc1NCCc1ccccc1	-1%	13µM*	11µM*	?	-30%	-2%
COc1cc2c(cc1OC)/C(=C/C#N)NC(C)(C)C2	9.3µM*	?	?	-14%	83%	-13%
CCn1c(=O)cc(OCC(=O)N2CCN(c3ccccc3OC)CC2)c2ccccc21	/	/	/	15%	/	/
Cc1ccccc1CNS(=O)(=O)c1csc(C(N)=O)c1	-27%	6.6µM*	9%	4%	-22%	12%
O=C(CCl)N1CCN(S(=O)(=O)Cc2ccccc2)CC1	?	13µM*	?	-2%	-15%	0%
CC(C)(O)C#Cc1ccc(C(=O)N2CCN(c3ccc(Cl)cc3)CC2)cc1	9%	6.6µM*	6%	?	116%	3%
CC(C)CN(c1ccccc1)S(=O)(=O)c1nnc(NC(=O)C2CCCCC2)s1	/	/	/	-2%	/	/
Cc1[nH]c2ccccc2c1SCc1nnc(SCc2ccccc2)n1C	?	?	-1%	5%	4%	-19%
CCCCn1c(NCCO)nc2ccccc21	6%	12%	9%	-11%	-19%	-3%
COc1ccc(S(=O)(=O)N2CCN(CC(=O)NC3CCCC3)CC2)cc1	-7%	?	7%	3%	3%	-4%
COc1ccc(C(=O)NC(=S)NCc2ccco2)cc1Br	?	?	-27%	13%	-43%	-2%
Cc1cc(Nc2nc3ccccc3c3nnc(C)n23)ccc1Br	/	/	/	1%	/	/
COc1cc(NC(=O)COc2ccc(C)c(C)c2)ccc1NC(=O)c1ccco1	7.4µM*	29%	?	0%	-22%	-20%
CCOc1ccc(N2C(=O)CC(SC(=NC)Nc3ccc4c(c3)OCO4)C2=O)cc1 (stereo not drawn)	/	16%	22%	?	-6%	-4%
O=c1c2ccccc2sc2ccc(C#CC3(O)CCCCC3)cc12	/	/	?	/	/	3%
CC1Cc2ccccc2N1C(=O)CSc1nnc2n1C(C)(C)Cc1ccccc1-2 (stereo not drawn)	?	2.6µM*	?	?	9%	14%
CCC[C@@H]1C[C@@H](C(=O)N[C@@H](C2O[C@H](SC)[C@H](O)[C@@H](O)[C@H]2O)[C@H](C)Cl)N(C)C1 (stereo partly drawn)	?	?	-4%	?	63%	-3%
COc1ccc(CCNC(=O)CC2SC(=NCCc3ccccc3)NC2=O)cc1OC (stereo not drawn)	13µM*	9.3µM*	4%	-6%	0%	-1%
SMILES	Pf growth 48h	Pf growth 96h	HCV inh	AmpC detergent	AmpC no deterg	AMA1 RON2 block
CCN(Cc1cccs1)C(=O)CN1C(=O)NC2(CCCc3ccccc32)C1=O (stereo not drawn)	-30%	-21%	20%	-10%	4%	-5%
Cc1ccc(-n2nc(C)c3c2OC(N)=C(C#N)C3c2ccncc2)cc1 (stereo not drawn)	-2%	0.52µM*	2%	-10%	-26%	-2%
C[C@@H]1CC=C[C@H]2[C@H]1C(=O)N(Cc1ccccc1)[C@H]2c1ccc(-c2ccc(F)cc2)cc1F	?	?	-11%	1%	-6%	-5%
CN(C)CCNC(=O)C(=O)c1c(-c2ccccc2)cc2ccccn12	-3%	-4%	4%	-2%	-9%	-18%
CNc1nc(N/N=C/c2ccc([N+](=O)[O-])cc2)nc(Nc2ccccc2)n1	3.3µM*	?	?	?	-34%	0%
O=C(NC(=S)NNC(=O)c1ccccc1O)c1cccs1	?	1%	8.9µM*	-2%	-19%	46%
COCCOC(=O)C1=C(C)NC(C)=C(C(=O)OCCOC)C1/C=C/c1ccccc1OC	?	9.3µM*	11%	9%	113%	5%
S=C(NC1CCCCCC1)NC1CCCC1	8%	0%	-20%	-8%	-25%	0%
CCOC(=O)Cn1c(=O)oc2cc(S(=O)(=O)N3CCCC(C(=O)OCC)C3)ccc21 (stereo not drawn)	/	10µM*	4%	?	20%	3%
Cc1ccc(-c2cn(-c3cccc(Cl)c3)c(S(=O)(=O)CC(=O)Nc3ccccc3F)n2)cc1	/	/	/	14%	/	/
O=C(CCS(=O)(=O)c1ccc(Br)s1)Nc1cc(C(F)(F)F)cc(C(F)(F)F)c1	/	/	/	5%	/	/
CCCn1c(=O)c2c(nc3n2CCCN3Cc2ccccc2)n(C)c1=O	?	13µM*	?	1%	43%	7%
COc1ccccc1NC(=O)CSCC(N)=O	9%	/	10%	1%	-18%	0%
NCCc1ccc(OCc2ccccc2)c(OCc2ccccc2)c1	?	10µM*	7.9µM*	-12%	62%	-1%
O=C(NCc1ccccc1Cl)C(=O)NCC(c1cccs1)S(=O)(=O)c1cccs1 (stereo not drawn)	/	/	/	-1%	/	/
Cn1c(SCC(=O)CC(=O)Nc2ccccc2)nnc1-c1ccc(O)cc1	4%	12µM*	-10%	1%	-34%	3%
CCn1c2ccccc2c2cc(NC(=O)C(=O)NCC3CCCO3)ccc21 (stereo not drawn)	?	-6%	?	2%	-7%	-18%
CCc1ccc(NC(=S)Nc2cccc3cnccc23)cc1	?	?	10µM*	-8%	-41%	8%

Compound activity: PubChem, National Center for Advancing Translational Sciences (NCATS)
